# In PubChem BioAssay AID1259417 (TB Discovery Research, Infectious Disease Research Institute, 2018):
# In all, about 1,100 compounds went through this assay and about 760 (69%) were called active. No rule for the calls is given here. So high a share suggests a set chosen from earlier hits. Some of the results follow.
# Assay: M. tuberculosis growth inhibition, HTS (AID 1259417);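 also: bacteria grown with compound for 5 days at 37 °C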
# Details: stronger effect = higher value, concentration not given here
# [1] = M. tuberculosis DsRed fluorescence growth inhibition
# [2] = M. tuberculosis growth inhibition
SMILES,inhibition [1],inhibition [2]
O=C(OCC#CCSc1nnc(-c2ccc(Br)cc2)o1)c1cccs1,33.6% (active),31.6%
CCC(C)NC(=O)c1ccc(NC(=O)C2(c3ccccc3)CCCC2)cc1 (stereo not given),31.9% (active),42.8%
Cc1cc(C(=O)Oc2ccccc2)ccc1[N+](=O)[O-],10.6% (active),55.9%
COc1cccc(-c2nnc(NC(=O)c3cccc(F)c3)o2)c1,89.3% (active),93.2%
COC(=O)COc1ccc2c(=O)c(-c3ccccc3Cl)coc2c1,74% (active),94.8%
Cc1ccc(Nc2nc(N3CCN(C)CC3)nc(N)c2[N+](=O)[O-])cc1C,61.4% (active),61.7%
CN(C)c1ccc(Nc2nc(-c3ccc(O)cc3O)cs2)cc1,36% (active),10.8%
Cc1ccc(C(=O)Nc2sc(C)c(C)c2C(N)=O)cc1I,3.89% (inactive),-13.1%
CSc1nc2nc3c(c(=O)n2[nH]1)CCCC3,23.8% (active),41.7%
O=C(Nc1nnc(-c2ccc(F)cc2)o1)c1ccc(Br)s1,66.4% (active),78.5%
Cc1ccc(CN=c2c([N+](=O)[O-])nn(-c3cccc(Cl)c3)n2O)cc1,99.8% (active),100%
O=C(Oc1cccc2cccnc12)c1ccco1,101% (active),99.7%
CCOc1ccc(Nc2nc(-c3ccccn3)cs2)cc1,89.5% (active),92%
O=C(Nc1sc2c(c1C(=O)NCc1ccco1)CCC2)c1ccccc1[N+](=O)[O-],3.29% (inactive),-5.87%
O=C(Oc1c(Cl)cc(Cl)c2cccnc12)c1cc(S(=O)(=O)N2CCCCC2)ccc1Cl,98.6% (active),99.4%
Cc1ccc(Cc2ccc(C(=O)Nc3ccc(C)c(C)c3)o2)cc1,99.7% (active),99.7%
Cc1ccc(-c2nnc(NC(=O)c3cc4ccccc4oc3=O)o2)c(C)c1,80.8% (active),88.6%
Cc1cc(C2N=C(N)Nc3nc4ccccc4n32)c(C)n1-c1ccccc1Cl (stereo not given),-7.08% (inactive),-25.2%
CCOC(=O)c1cc(CC)sc1NC(=O)c1cc2ccccc2oc1=O,23.7% (active),60.6%
CCOC(=O)COc1ccc2ccccc2c1C=C(C)[N+](=O)[O-],24% (inactive),10.8%
Cc1c(Cl)ccc(OCCCN2CCCC(C)C2)c1C (stereo not given),99.2% (active),92.6%
COC(=O)CSc1nc2c(c(-c3ccc(C)o3)c1C#N)CCCC2,4.49% (inactive),-17%

SMILES,inhibition [1],inhibition [2]
Cc1cc(Cl)cc2sc(N(CCCn3ccnc3)C(=O)c3ccco3)nc12,97.5% (active),98.4%
COC(=O)c1c(NC(=O)c2c(F)cccc2F)sc2c1CCC(C(C)(C)C)C2 (stereo not given),0.929% (inactive),-6.55%
c1ccc2cc3nc4c(ccc5ccccc54)nc3cc2c1,97.7% (active),99%
COc1cccc(Nc2nc(-c3ccccn3)cs2)c1,93.6% (active),93.4%
COc1ccc(C(=O)CCN2CCCC(C)C2)cc1 (stereo not given),13.2% (inactive),13.2%
O=S(=O)(Nc1cccc2cccnc12)c1ccc(Br)cc1,73.1% (active),91.6%
CNc1nc(SC)nc2ccsc12,99.7% (active),98.9%
C/C=C/c1ccc(OCC(=O)OCc2csc(Nc3ccc(C)cc3)n2)c(OC)c1,0.924% (active),37.2%
Cc1c(C)n2c3c(=O)[nH]c(=O)n(C)c3nc2n1-c1ccccc1O,97.2% (active),92.8%
CCOC(=O)CSc1ncnc2c1cnn2-c1ccccc1,13.4% (active),70.7%
c1ccc(CNc2nc(N3CCN(Cc4ccccc4)CC3)nc3ccccc23)cc1,-2.6% (inactive),-0.535%
O=C(COc1cccc2ccccc12)c1ccc(Cl)cc1,17% (active),36.9%
Cc1nn(-c2nc3ccccc3[nH]2)c(N)c1-c1ccccc1,50.6% (active),84.2%
N#Cc1ccc(-c2ccc(OCC(=O)Nc3cccnc3)cc2)cc1,43% (active),88.1%
O=C1N(c2ccc3c(c2)OCCO3)C(c2ccccc2)C1(F)F (stereo not given),36.5% (active),75.8%
CCCCNC(=O)Nc1nnc(-c2ccc(Cl)cc2)o1,14.7% (inactive),4.64%
O=C(NCc1nnc2c3ccccc3c(-c3ccccc3)nn12)c1ccc(Cl)cc1,15.3% (inactive),-15.9%
O=C(Nc1ncnc2sc3c(c12)CCCC3)c1ccc(F)cc1,26.6% (active),61.8%
CSc1ccc(C(CC(=O)c2ccccc2)Nc2ccc(F)cc2)cc1 (stereo not given),19.6% (inactive),21.6%
Cc1ccc2c(c1)c1ncnc(N3CCc4ccccc4C3)c1n2C,99.1% (active),100%
O=C(CC(O)(C(F)(F)F)C(F)(F)F)Nc1ccc(Cl)c(Cl)c1,100% (active),101%
CC(C)(C)c1ccc(C(=O)Nc2ccc(S(=O)(=O)Nc3nccs3)cc2)cc1Br,1.5% (inactive),-12.7%

SMILES,inhibition [1],inhibition [2]
CCCCOc1ccc(C(=O)Nc2nnc(-c3ccco3)o2)cc1,44.2% (active),26%
COc1ccc(C(=O)Oc2ccc(C(=O)OCc3ccccc3)cc2)cc1OC,3.52% (inactive),-20.9%
Clc1ccc(OCCCCn2ccnc2)cc1Cl,100% (active),99.3%
O=C(NCCSc1c(-c2ccccc2)[nH]c2ccccc12)c1cc2ccccc2oc1=O,-6.27% (inactive),-5.81%
COc1ccccc1C1=Nc2cccc3cccc(c23)N1,45.9% (active),45.8%
CCCCOC(=O)COc1ccc2c(=O)c(Oc3ccc(OCC)cc3)c(C)oc2c1,31.4% (active),83.7%
CC(NC(=O)Nc1cccc(C(F)(F)F)c1)C1CC2CCC1C2 (stereo not given),98.8% (active),99.4%
CN(c1ccccc1)c1nc(N2CCCC2)nc(-n2ccnc2)n1,57.3% (active),34.7%
O=C(c1cccs1)N(CCCn1ccnc1)c1nc2c(F)cc(F)cc2s1,73.3% (active),81.6%
Cc1cc(Nc2ccc(C)c(C)c2)n2ncc(-c3ccccc3)c2n1,5.96% (active),38.3%
Cc1ccnc(NC(=O)COc2ccc([N+](=O)[O-])cc2)c1,-0.546% (inactive),11.9%
O=C(CSc1ccc(Cl)cc1)Nc1ccc(Br)cn1,2.64% (active),38%
Cc1ccc(C)c(-c2nnc(NC(=O)c3cccc4ccccc34)o2)c1,-3.96% (inactive),-5.52%
CCCC(=O)Nc1nnc(-c2cc(C)ccc2C)o1,10.9% (active),48.8%
CO[C@H]1C=CO[C@@]2(C)Oc3c(C)c(O)c4c(O)c(c5c(c4c3C2=O)=NC2(CCN(CC(C)C)CC2)N=5)NC(=O)C(C)=CC=C[C@H](C)[C@H](O)[C@@H](C)[C@@H](O)[C@@H](C)[C@H](OC(C)=O)[C@@H]1C,100% (active),101%
COc1cc(NC(=O)c2ccc3c(c2)OCCO3)ccc1NC(=O)c1ccccc1Cl,2.06% (inactive),9.67%
CCCCn1c(=O)c(C(=O)Nc2nnc(C(C)C)s2)c(O)c2ccccc21,76.9% (active),72.9%
Cc1ccc(C(=O)NCCC2=CCCCC2)cc1I,81.3% (active),52.7%
O=C(Nc1nnc(-c2cc(Cl)ccc2Cl)o1)c1ccc(Br)s1,96.9% (active),95.6%
CC(NS(=O)(=O)c1cccc(Cl)c1)C(=O)Nc1ccc(Br)cc1F (stereo not given),11.5% (inactive),13.5%
Cc1ccc2c(c1)c(-c1ccccc1)c(-c1ccccc1)n2CC(O)CN1CCN(CCO)CC1 (stereo not given),23.8% (inactive),13.1%
Cc1ccc(C)c(C(=O)Nc2nnc(-c3cc(C)ccc3C)o2)c1,87.9% (active),74.7%

SMILES,inhibition [1],inhibition [2]
O=C(OCc1ccc(F)cc1)c1ccc2ccccc2n1,3.6% (inactive),5.51%
Cc1cc2ncn(CCOc3ccc(Cl)cc3)c2cc1C,88.3% (active),95.9%
Cc1ccc(C(=O)Nc2sc3c(c2C(N)=O)CCC(C(C)(C)C)C3)c(C)c1 (stereo not given),-2.03% (inactive),-11.7%
CC(C)C(=O)N1CCN(c2ccccc2NC(=O)c2ccc([N+](=O)[O-])o2)CC1,19.7% (inactive),5.43%
COc1ccc(C2(C(=O)Nc3ccc(Br)cc3)CCCC2)cc1,63.2% (active),81.4%
COC(=O)CSc1nnc(-c2ccc(Cl)cc2)o1,61.4% (active),85%
O=C(Cc1ccc(F)cc1)Nc1ccc(Cl)c(C(F)(F)F)c1,50.9% (active),31.5%
Cc1ccc(-c2nnc(SCC(=O)Nc3cc(C)on3)o2)cc1,2.19% (active),50.5%
Cc1nc2ccccn2c1C(=O)NCc1ccc2c(c1)OCO2,99.7% (active),99.6%
CCOC(=O)C(C)Oc1ccc2c(-c3ccc(OC)cc3)cc(=O)oc2c1 (stereo not given),56.3% (active),89%
COC(=O)C(C)Oc1ccc2c(=O)c(Oc3ccccc3Br)coc2c1 (stereo not given),59.3% (active),82.3%
O=C(NCCc1ccc(Cl)cc1)C1CCC(CNc2c(N3CCCCC3)c(=O)c2=O)CC1 (stereo not given),96.1% (active),90%
Cc1sc(NC(=O)c2cc3ccccc3oc2=O)c(C(=O)OC(C)C)c1C,6.18% (inactive),28.3%
Cc1cc(N2CCCCC2)nc2ccc(NC(=O)c3ccc(Br)o3)cc12,0.712% (inactive),-27.2%
Cc1[nH]c2ccccc2c1SCCNC(=O)c1cc2ccccc2oc1=O,5.93% (inactive),16.9%
COCCNS(=O)(=O)c1ccc(-c2ccc(C)cc2)cc1,98.6% (active),98.3%
CC(Nc1nc(N2CCN(C(=O)c3ccc(Cl)cc3)CC2)nc2ccccc12)c1ccccc1 (stereo not given),0.606% (inactive),-19.8%
CCOC(=O)C(/C=C(\C#N)C(=O)OCC)=C(/N)N1CCN(c2ccc(Cl)cc2)CC1,46% (active),46.9%
Cc1ccc(-c2nnc(NC(=O)c3nc4ccccc4s3)o2)c(C)c1,21.8% (active),89.7%
